# Experimental data: PubChem BioAssay
# The list shows a part of the results. Unmarked numbers belong to inactive results. Activity calls are given as the source filed them.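 The calls were made as follows: active = mean inhibition above about 50% in the one-dose retest (limit read from the data); inactive = the rest.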
# Molecular target: Sentrin-specific protease 7 (Homo sapiens) (UniProt Q9BQF6)
# Experiment: SENP7 protease inhibitors, retest, confirmation, biochemical, luminescence, single concentration (AID 488917)
# Conditions: recombinant SENP7, Z-RLRGG-aminoluciferin luminescence, 40 min; at 12.5 µM; hits give high values
# Chain of Sentrin-specific protease 7 (Homo sapiens) (Q9BQF6 706-1050 limits assumed): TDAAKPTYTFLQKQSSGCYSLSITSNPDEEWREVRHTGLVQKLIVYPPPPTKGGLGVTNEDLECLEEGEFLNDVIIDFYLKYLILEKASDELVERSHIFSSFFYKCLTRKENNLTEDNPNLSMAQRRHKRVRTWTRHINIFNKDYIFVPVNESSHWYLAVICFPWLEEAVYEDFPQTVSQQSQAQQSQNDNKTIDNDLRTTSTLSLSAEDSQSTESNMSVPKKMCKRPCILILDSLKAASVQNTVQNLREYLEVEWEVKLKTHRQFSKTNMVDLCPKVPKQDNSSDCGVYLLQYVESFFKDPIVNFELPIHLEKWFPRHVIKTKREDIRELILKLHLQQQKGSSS
row,SMILES,inhibition
1,O=[N+]([O-])c1ccccc1N/N=C1\CCc2ccccc21,-10.4%
2,CCCCSc1nnc(-c2ccc(C)cc2)o1,85.3% (active)
3,COc1ccc2nc(Nc3nc4cc5c(cc4s3)OCCO5)sc2c1,71.6% (active)
4,Cc1ccc(O)c(CNc2nc3ccccc3n2C)c1,7.6%
5,Cc1[nH]n(-c2ccc([N+](=O)[O-])cc2)c(=O)c1C=NCCN1CCN(C(=O)c2ccccc2F)CC1,3.9%
6,N=c1c2c3c(sc2nc2n1CCCCC2)CCCC3,10.6%
7,O=C(ON=C1CCN(S(=O)(=O)c2ccccc2)CC1)c1ccc(Cl)cc1,3.4%
8,Oc1ccc(Br)cc1C=Nc1ccc2[nH]ncc2c1,-2.2%
9,O=c1c(-c2ccccc2)coc2cc(O)ccc12,88.2% (active)
10,O=C1/C(=C/c2cccs2)CCC1C1CCCC1 (centres undefined),50.7% (active)
11,O=c1oc2cc(O)ccc2cc1-c1ccc(F)cc1,103% (active)
12,O=C(COc1ccc2oc3c(c2c1)CCCC3)Nc1ccccn1,11.9%
13,COc1cccc(C(=O)c2cc3ccc(O)cc3oc2=O)c1,103% (active)
14,C1=C(CCNc2ncnc3c2cnn3-c2ccccc2)CCCC1,-1.5%
15,O=C(Nc1ncc([N+](=O)[O-])s1)C1COc2ccccc2O1 (centres undefined),103% (active)
16,Cc1ccc(NC(=O)c2sccc2C)cc1[N+](=O)[O-],95.7% (active)
17,O=C(OC1CCOC1=O)c1ccc(-c2nc3ccccc3s2)s1 (centres undefined),100% (active)
18,COC(=O)c1sc(NC(=O)c2ccc(OC)cc2OC)nc1C,22.1%
19,COc1ccc(C(=O)Nc2ccc(F)cc2F)cc1,87.6% (active)
20,CSC1=N/C(=C\C=C\c2cccs2)C(=O)S1,85.3% (active)

row,SMILES,inhibition
1,O=C(OCC(=O)N1CCN(c2ccccc2)CC1)c1ccc([N+](=O)[O-])s1,25.4%
2,COc1ccc(/C=N/Nc2ccccc2C(=O)O)cc1,103% (active)
3,O=C(Nc1ccc(F)cc1)c1cc2c(s1)CCCC2,101% (active)
4,COc1ccc(-n2ncc3c(SCC(=O)NNC(C)=O)ncnc32)cc1,11.2%
5,Cc1ccnc(NC(=O)c2ccoc2C)c1,97.1% (active)
6,O=C(Nc1cccnc1Cl)c1cc(-c2ccccc2O)on1,16.2%
7,COc1cc(C#Cc2ccc3cc(CCCO)oc(=O)c3c2)cc(OC)c1,86.6% (active)
8,C/C(=N\Nc1nc2ccccc2[nH]1)c1cccs1,81.2% (active)
9,CCc1ccc(NC(=O)C(=O)NNC(=O)c2cccs2)cc1,93.2% (active)
10,FC(F)(F)c1ccnc(Oc2ccc(C3=NCCS3)cc2)c1,53.1% (active)
11,Cc1cccc(-c2noc(-c3ccc(F)cc3)n2)c1,89.5% (active)
12,O=c1c2c(nc3cc(-c4cccc(Cl)c4)[nH]n13)CCCC2,21.5%
13,COc1ccc(C(=O)Nc2ccc3c(c2)OCO3)cc1OC,93.5% (active)
14,Cc1cc(C(=O)N/N=C/c2ccc(N3CCOCC3)cc2)c(C)o1,98.6% (active)
15,O=C(Nc1ccc(Cl)cc1)c1ccsn1,78.1% (active)
16,O=C1/C(=C/c2cccs2)CCc2ccccc21,101% (active)
17,O=C(Nc1ccccc1C(=O)Nc1ccncc1)c1ccc([N+](=O)[O-])cc1,85.4% (active)
18,Oc1cccc2ccc(/C=C/c3ccc(Br)s3)nc12,52.2% (active)
19,Nc1ccc(-c2nnc(-c3ccc(-c4ccccc4)cc3)o2)cc1,32.4%
